Test results from PubChem BioAssay (NCATS).
Records with an inconclusive call do not appear. The source made the active and inactive calls. Calls follow the shape of the dose curve; as a rule, active = well fitted inhibition curve with a large enough effect; inconclusive = small, poorly fitted or top-dose-only effect; inactive = no such curve, though single readings can be large or run the other way.

Test: ZIKV-mCherry secondary qHTS for Zika virus inhibitors (AID 1347158); also: top concentration of the series differs between compounds
Details: Vero cells, ZIKV-mCherry infection imaging, 48-72 h; series mostly up to 32.6 µM
Procedure, shortened: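 Compounds were tested in Vero monkey kidney cells infected with recombinant mCherry-expressing Zika virus at MOI 1 for 48-72 h at 37 °C. Fixed cells were nuclear-stained and imaged, and infection rate was taken as the fraction of mCherry-positive cells.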

| Compound | outcome |
| --- | --- |
| CCC(CC)(CC(=O)Nc1cccc(/C=C/c2nc(C3CCC3)cs2)c1)C(=O)O | inactive |
| CC1(COc2ccc(CC3SC(=O)NC3=O)cc2)CCCCC1 (stereo not drawn) | inactive |
| C=C1c2cccc(O)c2C(O)=C2C(=O)[C@]3(O)C(O)=C(C(N)=O)C(=O)[C@@H](N(C)C)[C@@H]3[C@@H](O)[C@H]12 | inactive |
